# Test results from PubChem BioAssay AID2314 (National Center for Advancing Translational Sciences (NCATS), 2010).
# Several values for one entry are separate records, joined by “and”; a condition that tells them apart may be missing. Equal values may be shown once. The whole screen tested about 300,000 compounds, of which about 37,000 (12%) were called active. Only a selection was taken, and actives are over-represented in it overall. Values without a mark were called inactive. Cut-off read from the data, not from the text of the source: active = max response mostly above about 13% (no sharp cut-off); inactive = mostly below about 14%.
# Experiment: Cycloheximide Counterscreen for Small Molecule Inhibitors of Shiga Toxin; note: read at 38.3 µM for the half of the compounds with a filed dose; 0% is about no effect
# Conditions: cell reporter, cycloheximide protein synthesis inhibition counterscreen; active compounds read high
row,SMILES,max response
1,Cc1ccc(CC(=O)Nc2cccc(C#N)c2)cc1,14.1%
2,O=S(=O)(c1ccc(Br)c2ccccc12)N1CCOCC1,-2.9%
3,CCc1nnc(NC(=O)/C=C/c2ccc(C)o2)s1,21.2% (active)
4,CCCNC(=O)COc1coc(CN2CCN(Cc3ccccc3)CC2)cc1=O,-5.17%
5,COc1ccc(-n2ncc3c2CC(C)(C)CC3NC(=O)CCc2c(C)noc2C)cc1 (stereo unspecified),1.45%
6,N#C/C(=C1/CCCN1)c1ccccn1,-2.58%
7,COCCCNC(=O)CN1C(=O)CSc2ccc(S(=O)(=O)N3CCOCC3)cc21,-0.345%
8,CC(C)c1c(C(=O)N/N=C/c2ccccc2C(=O)O)nnn1-c1nonc1N,23.4%
9,CCOc1cc(/C=C2\SC(N3CCCC(C)C3)=NC2=O)ccc1O (stereo unspecified),36.5% (active)
10,C=CCN1CN(S(=O)(=O)c2ccc(OC)cc2)c2nc3ccccc3nc21,15.9%
11,CCN1C(=NCc2ccc(OC)cc2)N[C@@H](CCc2ccccc2)[C@H](C(=O)NCc2ccc(OC)cc2)[C@H]1C,-3.38% and 1.66%
12,O=C(O)c1cc2c(cc1NC(=O)c1c(F)cccc1Cl)OCCCO2,-4.07%
13,O=C(Cc1ccccc1)Nc1ccc(NC(=O)c2cccnc2)cc1,-2.68%
14,Cc1ccc(NC(=O)CSc2sc3c(O)cc(=O)[nH]c3c2C#N)cc1C,-5.26%
15,CC(=C/c1ccccc1)/C=N/NC(=O)c1cc(C)oc1C,34.8% (active)
16,CN1CCN(C(=O)/C(=C\c2cccs2)NC(=O)c2cccs2)CC1,8.48%
17,Cc1ccc(NC(=O)CCC(=O)c2ccc(Br)cc2)cc1,-1.06%
18,CN(C(=O)CN1C(=O)/C(=C/c2ccc(Cl)cc2)SC1=S)C1CCS(=O)(=O)C1 (stereo unspecified),-10.5%
19,CCOC(=O)/C(C#N)=C/c1cn(CCC(=O)O)nc1-c1ccc(Br)cc1,-0.95%
20,C[n+]1cc(-c2ccccc2)oc1-c1ccccc1,52.4% (active)
21,O=C(Nc1cccc(-c2nc3ncccc3o2)c1)c1ccco1,29.9% (active)
22,Cc1ccc(SCC(=O)c2cc(C)c(OC(=S)N(C)C)c(C)c2)cc1,26.1% (active)
23,COc1ccc(-n2c(=O)[nH]c3cc(C(=O)NCCc4ccc(OC)c(OC)c4)ccc3c2=O)c(OC)c1,0.206%
24,CC(=O)Nc1ccc(NC(=O)C2CCCN(S(=O)(=O)c3ccc(Cl)cc3)C2)cc1 (stereo unspecified),-5.06%

row,SMILES,max response
1,Cc1ccc2cc3cc(C(=O)N4CCCCCC4)oc3nc2c1,43.7% (active)
2,Cc1ccc(S(=O)(=O)NC2CCCCCC2)cc1C(N)=O,-1.91%
3,Cc1cc(C)cc(NS(=O)(=O)c2ccc(Oc3ncc(C(F)(F)F)cc3Cl)cc2)c1,-3.33%
4,CC(=O)Nc1ccc(S(=O)(=O)Nc2cccc(NC(=O)C(C)(C)C)c2)cc1,4.2%
5,CCCC(=O)Nc1ccc2c(c1)nc1n2CCSC1,24.1% (active)
6,CSc1nnc(NC(=O)c2nc(S(=O)(=O)Cc3ccc(C)cc3)ncc2Cl)s1,63.3% (active)
7,Cc1[nH]c2ccccc2c1SCC(=O)Nc1nccs1,29.5% (active)
8,O=C(Nc1cccnc1)c1cccc(S(=O)(=O)N2CCCC2)c1,3.36%
9,COc1ccccc1C(=O)NC(CCSC)C(=O)NNC(=O)c1csc(N2CCOCC2)n1 (stereo unspecified),-1.29%
10,O=[N+]([O-])c1ccccc1NCc1ccc(Cl)cc1,19.5% (active)
11,O=C(Nc1ccc(CN2CCOCC2)cc1)c1cc(Cl)ccc1Cl,-1.65%
12,COc1ccc2[nH]c3c(C)c4cc[n+](C)cc4c(C)c3c2c1,-3.46%
13,O=[N+]([O-])c1ccccc1NCc1ccccc1Cl,0.768%
14,O=C1c2ccccc2C2=Nc3ccccc3SC(c3ccccc3F)C12 (stereo unspecified),9.05%
15,O=C(CN1CCN(c2ccc(F)cc2)CC1)Nc1ccccc1,-1.97%
16,Oc1ccc(/C=N/Nc2nc(-c3ccccc3F)nc3ccccc23)c(O)c1,15.1% (active)
17,N/C(=N\OC(=O)/C=C/c1ccccc1)c1ccc(Br)cc1,1.02%
18,O=S(=O)(Nc1ccc(Cl)cn1)c1cnc(Cl)c(Br)c1,-1.38%
19,COc1ccc(S(=O)(=O)NCCc2c[nH]c3ccccc23)cc1OC,2.61%
20,CSCCC(=O)N1CCCC(CNC(=O)c2ccccc2Cl)C1 (stereo unspecified),-3.24%
21,Cc1ccc(S(=O)(=O)N2CCC(C)CC2)cc1C(=O)NCc1ccccn1,5.45%
22,CCCNC(=S)N1CCCC(c2nc3ccccc3[nH]2)C1 (stereo unspecified),-2.62%
23,CCOCCn1c(-c2ccccc2)nc2ccccc21,-1.28%
24,COc1nc(NC2CCCCC2)nc(N2CCCCCC2)n1,8.36%

row,SMILES,max response
1,CC(=O)Oc1ccc(C)cc1N1C(=O)c2ccc(C(=O)O)cc2C1=O,6.31%
2,O=C(NC(=O)c1ccccc1)NC(=O)c1ccccc1,8.89%
3,CC1=CC(C)(C)NC(=S)N1c1ccccc1,-0.571%
4,COc1cccc(CNC(=O)Cn2c(=O)oc3cc(S(=O)(=O)N4CCCCC4)ccc32)c1,9.69%
5,O=C(CSCc1ccc(Cl)cc1)N1CCN(Cc2ccc3c(c2)OCO3)CC1,10.5%
6,CC(=O)NC(=S)Nc1ccc(NC(=S)NC(=O)c2ccc([N+](=O)[O-])cc2)cc1,10.5%
7,CCOc1cc(-c2noc(CCC(=O)N3CCOCC3)n2)ccc1OC,-0.629%
8,COc1ccc(C(=O)N[C@H](C(=O)NCc2ccccc2)C(C)C)cc1,1.24%
9,Cc1c(C(=O)NCC2CCCO2)sc2nc(-c3ccccc3)cn12 (stereo unspecified),78.5% (active)
10,Cc1cccc(C(=O)N2CCCC(Nc3ccc(C(C)C)cc3)C2)n1 (stereo unspecified),17.8%
11,O=C(NC(=S)Nc1ncccn1)c1ccccc1Br,14.4% (active)
12,COc1ccc(-c2cc(=O)oc3cc(OC(C)C(=O)Nc4ccc(CN5CCOCC5)cc4)ccc23)cc1 (stereo unspecified),-4.69%
13,Cc1cc(N/N=C/c2ccccc2F)c2ccccc2n1,-1.58%
14,COc1ccc2nc(Nc3nc4cc5c(cc4s3)OCCO5)sc2c1,33.1% (active)
15,CCC(C)C(=O)Nc1ccccc1N1CCN(c2ccc(F)cc2)CC1 (stereo unspecified),5.61%
16,O=C(CSc1nc2ccccc2[nH]1)Nc1nc(-c2ccccc2)c(-c2ccccc2)o1,0.677%
17,O=C(CN1CCCCCC1)Nc1ccc(Br)cc1[N+](=O)[O-],-2.43%
18,CC(C)C[C@H](NC(=O)C1CCC(CNC(=O)[C@@H]2CCCN2C(=O)OC(C)(C)C)CC1)C(=O)O (stereo partly specified),0.405%
19,CN(CCNC(=O)c1cc2c(-c3ccccc3F)nn(C)c2s1)C1CCCCC1,-2.34%
20,CCCCCNC(=O)Cc1ccc(OC)cc1,-1.71%
21,O=C(COc1cccc(F)c1)Oc1ccc(C(=O)c2ccccc2)cc1,15.6%
22,COc1cccc(NC(=S)NC(=O)c2c(Cl)c(C)nn2C)c1,18.3%
23,Cc1ccc(Nc2nc(N)nc(CSc3nnc(C)s3)n2)cc1,34.9% (active)
24,Cc1cccc(S(=O)(=O)CC(=O)Nc2nc(-c3ccccc3)cs2)c1,-5.29%

row,SMILES,max response
1,CC(C)C[C@H](NC(=O)C1CC(=O)N(c2ccc3c(c2)OCCO3)C1)C(=O)NC1CCCC1 (stereo partly specified),6.36%
2,O=C(Nc1ccccc1)N1CCN(Cc2ccccc2)CC1,21% (active)
3,Cc1ccc(/C=C2\SC(=S)N(CCC(=O)Nc3ccc(O)cc3)C2=O)cc1,0.318%
4,CC(C)N1C(=S)SC(C)(C)C1n1oc(=O)n(-c2ccc(Cl)c(Cl)c2)c1=O (stereo unspecified),-1.96%
5,COc1ccc(NC(=O)CN2C(=O)COc3ccc(S(=O)(=O)N4CCOCC4)cc32)c(OC)c1,-3.45%
6,c1ccc(-c2nc(NCc3ccco3)c3ccccc3n2)cc1,16.8% (active)
7,CCOc1ccc(NC(=O)C(C)N2C(=O)c3ccccc3C2=O)cc1 (stereo unspecified),-2.64%
8,C/C(=N/Nc1ccc(Cl)cc1)c1cnnc(-c2ccccc2)n1,-2.47%
9,CCCOc1ccc(/C(O)=C2/C(=O)C(=O)N(CCN(C)C)C2c2ccc(OC)c(OC)c2)cc1 (stereo unspecified),5.75%
10,Cc1cc(OCc2ccc(C(=O)Nc3ccc(C(=O)O)cc3)o2)ccc1Cl,0.897%
11,CCC(C)(C)NC(=O)C(c1ccc(O)cc1)N(Cc1ccco1)C(=O)CCC(=O)Nc1ccccn1 (stereo unspecified),13.8%
12,COc1ccc(CCNC(=O)c2cnc(Cl)c(Cl)c2)cc1,6.51%
13,O=C(C[n+]1ccccc1)N/N=C/c1ccc(O)cc1,-3.62%
14,O=c1[nH]cccc1-c1nc2ccccc2n1Cc1ccc(Cl)cc1,-10.6%
15,CCOC(=O)c1ccc(NC(=S)N2CCN(c3ccccn3)CC2)cc1,-2.76%
16,FC(F)(F)c1cnc(Oc2ccccc2-c2nnc(-c3ccc(Cl)cc3)o2)c(Cl)c1,13.8% (active)
17,CCOCCCNc1nc(-c2ccccc2)nc2ccccc12,7.13%
18,COc1ccc(OC)c(S(=O)(=O)N2CCCC(C(=O)NCCc3ccccc3)C2)c1 (stereo unspecified),8.7%
19,CCN1CCC(=NNC(=O)c2ccc(C)c([N+](=O)[O-])c2)CC1,-3.08%
20,Cc1ccc2c(c1)N(CC(=O)NCC1CCCO1)C(=O)CO2 (stereo unspecified),-1.04%
21,O=C(Nc1nsc(-c2ccccc2)n1)c1ccncc1,15.5% (active)
22,O=C(CN1C(=O)COc2ccccc21)NCCN1CCc2ccccc2C1,4.27%
23,CN(C(=O)c1cccc(OC2CCN(S(=O)(=O)N(C)C)CC2)c1)C1CCOC1 (stereo unspecified),16.6%
24,O=C(Nc1ccc(S(=O)(=O)N2CCCCCC2)cc1)c1c(F)cccc1F,16.3% (active)
